# About 410 targets per protein were measured; listed, in parts, are those with the strongest signals and a random draw of the rest.
# Assays:
# Experiment in all cases: glycan array binding signal (z-score within array); higher = stronger binding
# Settings in all cases: glycan notation: IUPAC condensed, linker removed
# [1] = biological target: Fuc(a1-2)Gal(b1-4)GlcNAc(b1-3)Gal(b1-4)GlcNAc(b1-2)Man(a1-3)[Fuc(a1-2)Gal(b1-4)GlcNAc(b1-3)Gal(b1-4)GlcNAc(b1-2)Man(a1-6)]Man(b1-4)GlcNAc(b1-4)GlcNAc
# Procedure, shortened: (§1)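 The binding signal is a Z-score computed within each array. Data were drawn from 3228 arrays in the Consortium for Functional Glycomics database, restricted to those with a known protein sequence. Scores were averaged over arrays of the same protein sequence at different concentrations or buffers, and over linkers, and negative values can be taken as non-binding.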
# [2] = biological target: Fuc(a1-2)Gal6S(b1-3)GlcNAc6S
# Procedure, shortened: as §1
# [3] = biological target: Fuc(a1-2)[Gal(a1-3)]Gal(b1-4)[Fuc(a1-3)]GlcNAc(b1-3)GalNAc
# Procedure, shortened: as §1
# [4] = biological target: Fuc(a1-2)[Gal(a1-4)]Gal(b1-4)GlcNAc
# Procedure, shortened: as §1
# [5] = biological target: Fuc(a1-2)[GalNAc(a1-3)]Gal(b1-4)GlcNAc(b1-3)Gal(b1-4)GlcNAc(b1-3)Gal(b1-4)GlcNAc
# Procedure, shortened: as §1
# [6] = biological target: Gal(a1-3)Gal(b1-3)GlcNAc(b1-6)GalNAc
# Procedure, shortened: as §1
# [7] = biological target: Gal(a1-3)Gal(b1-4)GlcNAc
# Procedure, shortened: as §1
# [8] = biological target: Gal(a1-3)Gal(b1-4)GlcNAc(b1-2)Man
# Procedure, shortened: as §1
# [9] = biological target: Gal(a1-4)GlcNAc
# Procedure, shortened: as §1
# [10] = biological target: Gal(a1-6)Glc
# Procedure, shortened: as §1
# [11] = biological target: Gal(b1-3)Gal
# Procedure, shortened: as §1
# [12] = biological target: Gal(b1-3)GalNAc(a1-3)[Fuc(a1-2)]Gal(b1-4)GlcNAc
# Procedure, shortened: as §1
# [13] = biological target: Gal(b1-3)GalNAc(b1-4)Gal(b1-4)Glc
# Procedure, shortened: as §1
# [14] = biological target: Gal(b1-3)GlcNAc(a1-6)Gal(b1-4)GlcNAc
# Procedure, shortened: as §1
# [15] = biological target: Gal(b1-3)GlcNAc(b1-3)Gal(b1-4)GlcNAc
# Procedure, shortened: as §1
# [16] = biological target: Gal(b1-3)GlcNAc(b1-3)Gal(b1-4)GlcNAc(b1-6)[Gal(b1-3)GlcNAc(b1-3)]Gal(b1-4)Glc
# Procedure, shortened: as §1
# [17] = biological target: Gal(b1-4)GlcNAc(b1-2)[Gal(b1-4)GlcNAc(b1-6)]Man(a1-6)[GlcNAc(b1-4)][Gal(b1-4)GlcNAc(b1-2)Man(a1-3)]Man(b1-4)GlcNAc(b1-4)GlcNAc
# Procedure, shortened: as §1
# [18] = biological target: Gal(b1-4)GlcNAc(b1-3)Gal(b1-4)GlcNAc(b1-2)Man(a1-3)[Gal(b1-4)GlcNAc(b1-3)Gal(b1-4)GlcNAc(b1-2)Man(a1-6)]Man(b1-4)GlcNAc(b1-4)GlcNAc
# Procedure, shortened: as §1
# [19] = biological target: Gal(b1-4)GlcNAc(b1-3)Gal(b1-4)GlcNAc(b1-3)Gal(b1-4)GlcNAc(b1-3)Gal(b1-4)GlcNAc(b1-3)Gal(b1-4)GlcNAc(b1-2)Man(a1-3)[Gal(b1-4)GlcNAc(b1-3)Gal(b1-4)GlcNAc(b1-3)Gal(b1-4)GlcNAc(b1-3)Gal(b1-4)GlcNAc(b1-3)Gal(b1-4)GlcNAc(b1-2)Man(a1-6)]Man(b1-4)GlcNAc(b1-4)[Fuc(a1-6)]GlcNAc
# Procedure, shortened: as §1
# [20] = biological target: Gal(b1-4)GlcNAc(b1-3)GalNAc
# Procedure, shortened: as §1
# [21] = biological target: Gal(b1-4)GlcNAc(b1-3)[GlcNAc(b1-6)]Gal(b1-4)GlcNAc
# Procedure, shortened: as §1
# [22] = biological target: Gal4S(b1-4)GlcNAc
# Procedure, shortened: as §1
# [23] = biological target: Gal6S(b1-3)GlcNAc6S
# Procedure, shortened: as §1
# [24] = biological target: Gal6S(b1-4)Glc6S
# Procedure, shortened: as §1
# [25] = biological target: Gal6S(b1-4)GlcNAc6S
# Procedure, shortened: as §1
# [26] = biological target: GalNAc(b1-3)Gal(a1-4)Gal(b1-4)GlcNAc(b1-3)Gal(b1-4)Glc
# Procedure, shortened: as §1
# [27] = biological target: GalNAc(b1-3)GalNAc
# Procedure, shortened: as §1
# [28] = biological target: GalNAc(b1-4)GlcNAc(b1-2)Man
# Procedure, shortened: as §1
# [29] = biological target: GlcA(b1-6)Gal
# Procedure, shortened: as §1
# [30] = biological target: GlcNAc(a1-4)Gal(b1-4)GlcNAc(b1-3)Gal(b1-4)GlcNAc
# Procedure, shortened: as §1
# [31] = biological target: GlcNAc(b1-2)Man(a1-3)[GlcNAc(b1-4)][GlcNAc(b1-2)Man(a1-6)]Man(b1-4)GlcNAc(b1-4)[Fuc(a1-6)]GlcNAc
# Procedure, shortened: as §1
# [32] = biological target: GlcNAc(b1-2)[GlcNAc(b1-4)]Man(a1-3)[GlcNAc(b1-2)Man(a1-6)]Man(b1-4)GlcNAc(b1-4)GlcNAc
# Procedure, shortened: as §1
# [33] = biological target: GlcNAc(b1-3)Gal(b1-4)GlcNAc
# Procedure, shortened: as §1
# [34] = biological target: GlcNAc(b1-3)Gal(b1-4)GlcNAc(b1-2)Man(a1-3)[GlcNAc(b1-3)Gal(b1-4)GlcNAc(b1-2)Man(a1-6)]Man(b1-4)GlcNAc(b1-4)GlcNAc
# Procedure, shortened: as §1
# [35] = biological target: GlcNAc(b1-3)Gal(b1-4)GlcNAc(b1-3)Gal(b1-4)GlcNAc(b1-3)Gal(b1-4)GlcNAc(b1-2)[GlcNAc(b1-3)Gal(b1-4)GlcNAc(b1-3)Gal(b1-4)GlcNAc(b1-3)Gal(b1-4)GlcNAc(b1-6)]Man(a1-6)[GlcNAc(b1-3)Gal(b1-4)GlcNAc(b1-3)Gal(b1-4)GlcNAc(b1-3)Gal(b1-4)GlcNAc(b1-2)Man(a1-3)]Man(b1-4)GlcNAc(b1-4)[Fuc(a1-6)]GlcNAc
# Procedure, shortened: as §1
# [36] = biological target: GlcNAc(b1-3)[GlcNAc(b1-4)][GlcNAc(b1-6)]GlcNAc
# Procedure, shortened: as §1
# [37] = biological target: Man(a1-6)Man
# Procedure, shortened: as §1
# [38] = biological target: Neu5Ac(a2-3)Gal(b1-3)[Fuc(a1-4)]GlcNAc(b1-3)Gal(b1-4)[Fuc(a1-3)]GlcNAc
# Procedure, shortened: as §1
# [39] = biological target: Neu5Ac(a2-3)Gal(b1-4)GlcNAc(b1-2)Man(a1-3)[Neu5Ac(a2-3)Gal(b1-4)GlcNAc(b1-2)Man(a1-6)]Man(b1-4)GlcNAc(b1-4)GlcNAc
# Procedure, shortened: as §1
# [40] = biological target: Neu5Ac(a2-3)Gal(b1-4)GlcNAc(b1-3)Gal(b1-4)GlcNAc(b1-6)[Gal(b1-3)]GalNAc
# Procedure, shortened: as §1
# [41] = biological target: Neu5Ac(a2-3)Gal(b1-4)[Fuc(a1-3)]GlcNAc(b1-3)Gal
# Procedure, shortened: as §1
# [42] = biological target: Neu5Ac(a2-3)Gal(b1-4)[Fuc(a1-3)]GlcNAc(b1-3)Gal(b1-4)[Fuc(a1-3)]GlcNAc(b1-3)Gal(b1-4)[Fuc(a1-3)]GlcNAc
# Procedure, shortened: as §1
# [43] = biological target: Neu5Ac(a2-6)Gal(b1-4)GlcNAc(b1-2)Man(a1-6)Man(b1-4)GlcNAc(b1-4)GlcNAc
# Procedure, shortened: as §1
# [44] = biological target: Neu5Ac(a2-6)Gal(b1-4)GlcNAc(b1-3)[Neu5Ac(a2-6)Gal(b1-4)GlcNAc(b1-6)]GalNAc
# Procedure, shortened: as §1
# [45] = biological target: Neu5Ac(a2-8)Neu5Ac(a2-3)Gal(b1-3)GalNAc(b1-4)[Neu5Ac(a2-8)Neu5Ac(a2-3)]Gal(b1-4)Glc
# Procedure, shortened: as §1
binder,measurement,setting,value
Epa22 (Candida glabrata) (protein) MGSSHHHHHHSSGLVPRGSHMKRALSSQNPFGYPIGCSPQSTNVIPGLTMELYSYPIVSGTPPNCYDASYVDPEYPRTGYLKRKMIGKSTGVTGSLNYKFSVEKACMVKYGNLPAGYNYNEPLTVSNFTMLLYGYFKPQTSGIHTFFVNADDLLYINFGAGNAFDCCKREDSKFKLGEYVAYDIWHVDSSKNKVSLNLEKDVYYPIRMFFNNIGKDSSLDLSFSVNGAVEHITDFSGYLYSVPDQPDACPAPIGYDTTCK,glycan array binding signal (z-score),[1],-0.382
same,glycan array binding signal (z-score),[2],5.1
same,glycan array binding signal (z-score),[3],-0.345
same,glycan array binding signal (z-score),[4],4.5
same,glycan array binding signal (z-score),[5],-0.366
same,glycan array binding signal (z-score),[6],3.74
same,glycan array binding signal (z-score),[7],5.2
same,glycan array binding signal (z-score),[8],4.75
same,glycan array binding signal (z-score),[9],5.91
same,glycan array binding signal (z-score),[10],6.63
same,glycan array binding signal (z-score),[11],1.3
same,glycan array binding signal (z-score),[12],-0.36
same,glycan array binding signal (z-score),[13],0.34
same,glycan array binding signal (z-score),[14],0.491
same,glycan array binding signal (z-score),[15],-0.148
same,glycan array binding signal (z-score),[16],-0.145
same,glycan array binding signal (z-score),[17],-0.288
same,glycan array binding signal (z-score),[18],0.073
same,glycan array binding signal (z-score),[19],-0.231
same,glycan array binding signal (z-score),[20],-0.023
same,glycan array binding signal (z-score),[21],-0.387
same,glycan array binding signal (z-score),[22],-0.182
same,glycan array binding signal (z-score),[23],5.95
same,glycan array binding signal (z-score),[24],4.93
same,glycan array binding signal (z-score),[25],4.56
same,glycan array binding signal (z-score),[26],-0.336
same,glycan array binding signal (z-score),[27],-0.424
same,glycan array binding signal (z-score),[28],-0.393
same,glycan array binding signal (z-score),[29],5.98
same,glycan array binding signal (z-score),[30],-0.413
same,glycan array binding signal (z-score),[31],-0.35
same,glycan array binding signal (z-score),[32],-0.368
same,glycan array binding signal (z-score),[33],-0.312
same,glycan array binding signal (z-score),[34],-0.39
same,glycan array binding signal (z-score),[35],-0.37
same,glycan array binding signal (z-score),[36],-0.383
same,glycan array binding signal (z-score),[37],-0.371
same,glycan array binding signal (z-score),[38],-0.409
same,glycan array binding signal (z-score),[39],-0.356
same,glycan array binding signal (z-score),[40],-0.248
same,glycan array binding signal (z-score),[41],-0.385
same,glycan array binding signal (z-score),[42],-0.375
same,glycan array binding signal (z-score),[43],-0.426
same,glycan array binding signal (z-score),[44],-0.246
same,glycan array binding signal (z-score),[45],-0.003

# Source: the supplement of paper PMC8728848
